Sampled rows, rich in hits. Any-hit rate of the full collection: about 4.1%.
hcDAF12 agonist = activators of H. contortus DAF-12 nuclear receptor | HEK293 hcDAF-12 lit1-tk-luc reporter, luminescence; 0% DMSO, 100% Δ7-dafachronic acid | activation, % at 6.8 µM | hit rate 1.4% among 370,000;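 active means activation above the mean of all tested compounds plus 3 SD, cut at about 5.5% in these data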
ssDAF-12 act = activates DAF-12 receptor from parasite S. stercoralis; AID 652126; activation, % at 6.8 µM; hit rate 1% among 370,000; HEK293 ssDAF-12/GRIP1 lit1-tk-luc reporter, luminescence; % of 3 µM dafachronic acid response;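 active means activation above the mean over all tested compounds plus 3 SD, cut at about 0.9% in these data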
DAX1 inh-1 = NR0B1 (DAX1) inhibition; HEK293 Gal4-DAX1 luciferase reporter, luminescence; inhibition, % at 6.75 µM; hit rate 0.99% among 340,000;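 active means inhibition above the mean over all tested compounds plus 3 SD, cut at about 4.2% in these data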;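 further: inhibition shows as a rise in luminescence from relieved DAX1 repression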
Target sequence (P51843 207-470 limits assumed): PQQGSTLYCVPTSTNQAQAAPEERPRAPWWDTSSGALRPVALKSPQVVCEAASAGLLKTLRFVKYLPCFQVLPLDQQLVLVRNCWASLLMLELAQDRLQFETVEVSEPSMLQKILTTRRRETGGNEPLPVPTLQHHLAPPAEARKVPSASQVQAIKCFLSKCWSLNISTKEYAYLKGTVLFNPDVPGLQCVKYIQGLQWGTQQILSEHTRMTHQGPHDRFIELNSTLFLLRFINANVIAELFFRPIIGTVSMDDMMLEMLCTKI
hgDAF12 agonist = agonists of H. glycines DAF-12 nuclear receptor | activation, % at 6.8 µM | hit rate 1.8% among 370,000 | HEK293 GAL4-hgDAF12 UAS-luciferase reporter, agonist luminescence; normalized to butyrate control;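 active means activation above a cutoff set at the mean of all screened compounds plus 3 SD, cut at about 10% in these data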
DAX1 inh-2 = blocks DAX1 repression of SF-1 activated StAR promoter. hit rate 1.1% among 370,000. inhibition, % at 6.8 µM. AID 652010. HEK293T StAR-luciferase reporter, SF-1/DAX-1 repression relief;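 active means inhibition above the mean over all tested compounds plus 3 SD, cut at about 3.6% in these data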;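 further: higher inhibition means more luminescence from relief of DAX-1 repression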
Of the large screens only hits and unclear results are named; the others gave an inactive call.

O=C(CCNC(=O)C1CCN(S(=O)(=O)c2ccc(F)cc2)CC1)NCc1cccnc1	none
O=c1cc(CN2CCN(c3ccccn3)CC2)nc2sccn12	hcDAF12 agonist 5.7
CC1CCCN(C(=S)Nc2ccc(Nc3ccccc3)cc2)C1 (stereo unspecified)	ssDAF-12 act 1.3, hgDAF12 agonist 10.7 (no result: DAX1 inh-1)
Cc1cc(C)c(NC(=O)C2CCCN2CCC(C)C)c(C)c1 (stereo unspecified)	DAX1 inh-1 4.8
COc1ccc(C=NNC(=O)c2cc(-c3ccc(C)c(C)c3)n[nH]2)cc1OCc1ccccc1	none (no result: DAX1 inh-1)
COc1cc(C(=O)OC2CC3CCC2(C)C3(C)C)ccc1OC(C)=O (stereo unspecified)	DAX1 inh-1 4.7
O=C1NC[C@H](CCCCN2C[C@H](Cc3ccccc3)N(Cc3ccccc3)C(=O)C2=O)N(CCc2ccccc2)C1=O	DAX1 inh-2 3.8 (no result: DAX1 inh-1)
CC1CCN(CCCNC(=O)Cn2ncc3c([nH]c4ccccc43)c2=O)CC1	none
Cc1nnc(SCC(=O)Nc2ccc(Cl)cn2)n1Cc1ccccc1	DAX1 inh-1 6.0
CC(C)c1ccc(S(=O)(=O)N2CCN(CC(=O)c3ccc(O)c(O)c3)CC2)cc1	none
CC(C)(C)OC(=O)NNC1CC(=O)N(c2ccccc2F)C1=O (stereo unspecified)	none
O=C(C=Cc1ccc(OCc2ccccc2)cc1)c1c(F)cccc1F	none (no result: DAX1 inh-1)
Cc1cc(=O)[nH]c(N/N=C/c2ccc(F)cc2)n1	ssDAF-12 act 1.3
Cc1cccc(NC(=S)N2CCN(c3ccccc3)CC2)c1	none (no result: DAX1 inh-1)
COc1ccc(-n2c(SCC(=O)NNC(=S)Nc3ccc(C)cc3)nnc2-c2ccccc2)cc1	none (no result: DAX1 inh-1)
COc1ccc(Cc2nc3ccc(C(=O)NCc4cccc(C)n4)cc3o2)cc1OC	none
Oc1oc(-c2ccc(Br)cc2)nc1/C=N/c1ccccn1	hgDAF12 agonist 13
N[C@H](C(=O)N[C@@H](Cc1ccccc1)C(=O)N1CCC2CCN(S(=O)(=O)c3ccccc3)CC21)c1ccccc1 (stereo partly specified)	hgDAF12 agonist 17 (no result: DAX1 inh-1)
O=C(O)c1ccc(NC(=O)c2ccccc2NC(=O)c2ccccc2Cl)cc1	DAX1 inh-1 4.5
O=C(NCCc1ccc(Cl)cc1)c1cccs1	none
CN(c1ccccc1)S(=O)(=O)c1cc(C(=O)NCCCn2ccnc2)ccc1Cl	none
FC(F)(F)c1ccc(Oc2ccccc2Cl)nc1	none
CCCCc1ccc(NC(=O)C2CCCO2)cc1 (stereo unspecified)	hgDAF12 agonist 11
O=C(N/N=C/C(Br)=C/c1ccccc1)C(O)c1ccccc1 (stereo unspecified)	none
O=[N+]([O-])c1ccccc1S(=O)(=O)Oc1ccc(/C=N/n2cnnc2)cc1	ssDAF-12 act 1.2
CC(=O)c1ccccc1OCCOc1ncnc2sccc12	hgDAF12 agonist 11.1
O=S1(=O)C[C@H](N2CCC(Cc3ccccc3)CC2)[C@@H](COCc2ccccc2)N1	none (no result: DAX1 inh-1)
CNC(=O)C1CC(=O)N(c2ccc(OCC(=O)Nc3ccc(OC)cc3)cc2)C1 (stereo unspecified)	none
CCOc1ccc(NC(=S)NCC(c2cccnc2)N2CCOCC2)cc1 (stereo unspecified)	none
CCc1ccc2nc(NC(=O)CN3C(=O)NC4(CCCC4)C3=O)sc2c1	hgDAF12 agonist 11
Cc1nc(N2CCOCC2)nc(N2CCC(C)CC2)c1[N+](=O)[O-]	none
CNc1cnn(-c2ccc(C)cc2)c(=O)c1Sc1ccc(C)cc1	none
O=C(Nc1cccc2c1[nH]c(=O)c1ccccc12)C(F)(F)F	DAX1 inh-2 4.0
CC(=O)c1cnc(Nc2cccc(Cl)c2Cl)s1	hgDAF12 agonist 13
Nc1[nH]n(-c2ccccc2)c(=O)c1N=Nc1ccccc1	ssDAF-12 act 1.3
CCCC1CCC2(CC1)CCC2OC(=S)Nc1ccc(N(C)C)cc1 (stereo unspecified)	none (no result: DAX1 inh-1, DAX1 inh-2)
CCCCC(=O)OCc1nc2ccccc2s1	none
CCOC(=O)CNC(=O)c1c2c(nc3ccccc13)CCCC2	ssDAF-12 act 1.0
Cc1cc(OC(C)C(=O)N2CCN(c3ccccc3)CC2)c2c(C)c(C)c(=O)oc2c1 (stereo unspecified)	none
COC(c1ccccc1)c1nnc(CCC(=O)N(C)C(C2CC2)C2CC2)o1 (stereo unspecified)	DAX1 inh-1 5.2
Cc1ccc(Nc2ncc3c(n2)CC(C)(C)CC3=O)cc1	DAX1 inh-1 6.0, hgDAF12 agonist 13
CSc1nc(Cl)c(Cc2ccc(OCC(C)C)cc2)c(N2CCOCC2)n1	hcDAF12 agonist 5.9
COCCOC(=O)c1[nH]c2c(c1C)C(=O)C(C(=O)OC)C(C)C2 (stereo unspecified)	hgDAF12 agonist 10
N/C(=N\OC(=O)Cc1ccccc1[N+](=O)[O-])c1ccccn1	none
COc1ccccc1C(=O)NCC(=O)OCc1csc(-c2ccccc2)n1	hcDAF12 agonist 5.7
O=C(Nc1nccs1)C1(C(=O)C2CC2)CC(c2ccccn2)=NO1 (stereo unspecified)	ssDAF-12 act 1.0 (no result: DAX1 inh-1)
CCc1ccc(S(=O)(=O)NCc2ccc(C(=O)NCCN(Cc3ccccc3)C(C)C)cc2)cc1	none (no result: DAX1 inh-1)
O=C(CN(CC(=O)N1CCOCC1)S(=O)(=O)c1ccc(Br)s1)N1CCOCC1	DAX1 inh-1 6.8
CCOC(=O)CCC(=O)N1CCNC(=O)C1	hcDAF12 agonist 5.6
CCOc1ccc(Nc2nc(N)c3ccccc3n2)cc1	ssDAF-12 act 1.4
COc1ccc(-n2ncc3c(NCc4cccnc4)ncnc32)cc1	hgDAF12 agonist 11
CC(=O)Nc1cccc(NC(=O)Nc2ccc(F)cc2F)c1	ssDAF-12 act 1.3
Fc1ccc(NCc2cccnc2)cc1F	ssDAF-12 act 1.2
Cc1cc(OCc2cc(C(=O)N(C)CCc3cnn(C)c3)no2)cc(C)c1Cl	DAX1 inh-2 4.2
COc1ccc(CC(=O)Nc2ccc(/C(C)=N/NC(=O)c3ccc(OC)cc3OC)cc2)cc1	none
CC(=O)Nc1sc(N/N=C/c2ccccc2)nc1-c1ccc(C)cc1	DAX1 inh-1 5.0
COc1cc(/C=N/N=C(/N)c2nonc2N)cc(Br)c1OCc1cccc(C)c1	none
CCCc1ccc(C(=O)O/N=C(\N)c2ccccn2)cc1	none
CCOC(=O)c1cc(-c2csc(Nc3ccccc3Cl)n2)on1	ssDAF-12 act 1.5
Cc1c(C)c2ccc(OCC(=O)N3CCC(C(=O)O)CC3)cc2oc1=O	none
CN(C)CC(O)COC(c1ccc(Cl)cc1)c1ccc(Cl)cc1 (stereo unspecified)	DAX1 inh-1 4.3
Cc1ccc2nc(-c3ccncc3)[nH]c2c1	hgDAF12 agonist 11.3
O=C(Nc1cccc(Cl)c1)c1ccccc1	none
O=C(CSc1nnc(SCc2cccc3ccccc23)s1)N/N=C/c1c[nH]c2ccccc12	ssDAF-12 act 1.4
CCc1ccccc1NC(=O)C1COc2ccccc2O1 (stereo unspecified)	none
O=C(Nc1ccc(N=Nc2ccccc2)cc1)c1ccccc1Cl	hgDAF12 agonist 11.3, DAX1 inh-2 3.9
CSc1ccc(Cl)c(C(=O)Nc2ccc(Cl)cn2)c1	none
COc1ccc(C)cc1S(=O)(=O)N(C)CC(=O)N1CCCC1	DAX1 inh-1 4.8

Screens from PubChem.
